This note sets out measurements from PubChem BioAssay (EPA / NIEHS).

The structures appear in SMILES notation. Calls of active or inactive are those of the source. The calls were made as follows: active = hit-call score of the fitted dose curve at least 0.9, where 1 is the maximum; inactive = score below 0.9.

Sequence of Hepatocyte nuclear factor 6 (Homo sapiens) (Q9UBC0 whole entry, looked up): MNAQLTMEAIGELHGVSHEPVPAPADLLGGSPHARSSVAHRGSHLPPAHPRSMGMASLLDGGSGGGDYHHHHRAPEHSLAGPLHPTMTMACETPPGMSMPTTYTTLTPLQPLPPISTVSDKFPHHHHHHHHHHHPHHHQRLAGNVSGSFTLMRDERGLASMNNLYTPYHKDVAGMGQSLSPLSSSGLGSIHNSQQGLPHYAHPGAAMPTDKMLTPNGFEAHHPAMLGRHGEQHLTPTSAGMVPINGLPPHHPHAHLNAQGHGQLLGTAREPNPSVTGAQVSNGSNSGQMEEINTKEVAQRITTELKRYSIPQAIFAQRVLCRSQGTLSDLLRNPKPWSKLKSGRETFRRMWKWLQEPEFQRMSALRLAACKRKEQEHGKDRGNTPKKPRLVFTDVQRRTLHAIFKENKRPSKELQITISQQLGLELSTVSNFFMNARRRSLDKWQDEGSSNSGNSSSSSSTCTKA
Sequence of Hypoxia-inducible factor 1-alpha (Homo sapiens) (Q16665 whole entry, looked up): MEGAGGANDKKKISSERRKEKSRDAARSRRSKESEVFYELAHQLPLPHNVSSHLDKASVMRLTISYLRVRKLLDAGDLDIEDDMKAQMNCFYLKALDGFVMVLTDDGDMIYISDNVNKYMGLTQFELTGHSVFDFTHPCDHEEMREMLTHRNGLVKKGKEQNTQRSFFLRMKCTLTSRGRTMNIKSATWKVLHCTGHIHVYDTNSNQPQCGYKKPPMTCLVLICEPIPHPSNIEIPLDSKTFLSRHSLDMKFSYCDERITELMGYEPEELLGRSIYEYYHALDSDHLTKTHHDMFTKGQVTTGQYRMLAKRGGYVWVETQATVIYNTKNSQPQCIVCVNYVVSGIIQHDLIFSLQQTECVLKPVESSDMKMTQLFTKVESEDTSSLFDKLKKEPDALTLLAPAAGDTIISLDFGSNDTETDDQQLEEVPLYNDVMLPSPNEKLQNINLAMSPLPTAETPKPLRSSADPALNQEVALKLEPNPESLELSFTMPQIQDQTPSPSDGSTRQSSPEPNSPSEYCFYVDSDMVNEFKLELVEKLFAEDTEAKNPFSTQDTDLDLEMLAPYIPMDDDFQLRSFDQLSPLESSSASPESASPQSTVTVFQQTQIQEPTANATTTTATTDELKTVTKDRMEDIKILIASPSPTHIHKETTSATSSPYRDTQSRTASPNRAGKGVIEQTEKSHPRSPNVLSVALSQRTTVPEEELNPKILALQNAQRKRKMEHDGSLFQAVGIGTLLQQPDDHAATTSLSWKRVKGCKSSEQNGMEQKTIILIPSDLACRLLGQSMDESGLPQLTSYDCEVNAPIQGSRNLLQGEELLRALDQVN

For one assay, the target named is Hypoxia-inducible factor 1-alpha (Homo sapiens) (UniProt Q16665). Briefly: ATG_HIF1a_CIS: Attagene CIS-FACTORIAL HepG2 Assay for human Hypoxia Inducible Factor 1 (HIF1A) (AID 2282951). The conditions noted are these: HepG2 Attagene cis-factorial HIF1a reporter transcription; actives raise or lower the signal. An outline of the steps:
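RT-PCR/capillary electrophoresis fluorescence readout of reporter transcripts from endogenous-TF-driven cis elements in transfected HepG2 cells, 24 h exposure; activity fitted in both directions against DMSO controls.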
In the case of `CCCCCCCCCCCCOC(=O)c1cc(O)c(O)c(O)c1`, the AC50 – broadly, the midpoint of the concentration-response curve, whichever way the signal moves – is 6.75 µM (active).

As for `CCOC(C)=O`, the compound was called inactive.

Regarding `Cc1ccccc1OCC(=O)O`, the compound was classed as inactive.

Turning to `NCc1cccc(CN)c1`, the AC50 was 24.4 µM (active).

For the compound `CC(C)(C)c1ccc(CCC=O)cc1`, the outcome was inactive.

Turning to `CC(=O)CC(C)C`, the call was inactive.

On to `NNc1nc(-c2ccc([N+](=O)[O-])cc2)cs1`, for which the call was inactive.

In the case of `OCC(F)(F)C(F)(F)C(F)(F)C(F)(F)C(F)(F)C(F)(F)C(F)(F)C(F)(F)C(F)(F)C(F)(F)C(F)(F)F`, the compound was classed as inactive.

Turning to `COC(=O)C(F)(F)C(F)(F)C(F)(F)F`, the outcome was inactive.

As for `CCOC=O`, the call was inactive.

With `CCCCCCCCCCCC[N+](C)(C)CCCCCCCCCCCC`, the result was inactive.

Take `CCCCCCCCCC=CCC1CC(=O)OC1=O` (stereo unspecified): the outcome was inactive.

With `FC(F)(F)C(F)(F)C(F)(F)Br`, the compound was called inactive.

Turning to `Oc1cccc2c(O)cccc12`, the call was inactive.

The target in another assay is Hepatocyte nuclear factor 6 (Homo sapiens) (UniProt Q9UBC0). Briefly: ATG_HNF6_CIS: Attagene CIS-FACTORIAL HepG2 Assay for human Hepatocyte Nuclear Factor 6 (HNF6) (AID 2282952). The conditions noted are these: HepG2 Attagene cis-factorial HNF6 reporter transcription; actives raise or lower the signal. An outline of the steps:
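HepG2, transient MRTU transfection (cis promoters); 24 h chemical exposure; total RNA → oligo(dT) RT → PCR → 6-FAM labelling → HpaI cut → CE; bidirectional fit vs DMSO.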
Regarding `CC1=CC(=O)c2ccccc2C1=O`, the result was inactive.

Turning to `CC(C)(C)C1CCCCC1O` (stereo unspecified), the outcome was inactive.

Regarding `CC(C)CCOCCC(C)C`, the compound was called inactive.

Turning to `CCCCCCCCCCCCCC[n+]1ccccc1`, the result was inactive.

Take `CCCCCCCC(OC)OC`: the call was inactive.

Turning to `O=CC(F)(F)C(F)(F)C(F)(F)C(F)F`, the result was inactive.

`CCCCCCCCCCCCCCC`: the outcome was inactive.

Take `O=C1OC(=O)C(F)(F)C1(F)F`: the call was inactive.

Take `COCN(COC)c1nc(N(COC)COC)nc(N(COC)COC)n1`: the result was inactive.

With `CC(=O)Nc1ccc(S(N)(=O)=O)cc1`, the call was inactive.

For the compound `CCCCCCCCCCCC(=O)NCCCN(C)C`, the compound was classed as inactive.

`C=CC(C)(CCC=C(C)C)OC(C)=O` (stereo unspecified): the result was inactive.

For the compound `O=C(OC(=O)C(F)(F)C(F)(F)F)C(F)(F)C(F)(F)F`, the call was inactive.

As to `C[N+](C)(CCCNS(=O)(=O)CCC(F)(F)C(F)(F)C(F)(F)C(F)(F)C(F)(F)C(F)(F)F)CC(=O)[O-]`, the compound was classed as inactive.

For the compound `CCOC(=O)CN[C@@H](C(=O)N1CC[C@H]1C(=O)NCc1ccc(/C(N)=N/O)cc1)C1CCCCC1`, the compound was classed as inactive.

On to `CC(O)COc1ccccc1` (stereo unspecified), for which the compound was called inactive.

With `CCC(C)c1ccccc1O` (stereo unspecified), the compound was classed as inactive.

Consider `C/C=C/C(=O)C1=C(C)CCCC1(C)C`, for which the AC50 is 65.5 µM (active).

Consider `O=C(NCc1ncc(C(F)(F)F)cc1Cl)c1c(Cl)cccc1Cl`, for which the compound was classed as inactive.

With `CCCCCC(C)OC(=O)COc1ccc(Cl)c2cccnc12` (stereo unspecified), the result was inactive.

As to `O=S(=O)(O)C(F)(F)C(F)(F)C(F)(F)C(F)(F)C(F)(F)C(F)(F)C(F)(F)C(F)(F)C(F)(F)C(F)(F)F`, the compound was classed as inactive.

For `c1cc2cccc3c4cccc5cccc(c(c1)c23)c54`, the compound was classed as inactive.

On to `CCCCC(CC)C(=O)OCCOCCOCCOCCOC(=O)C(CC)CCCC` (stereo unspecified), for which the outcome was inactive.

As to `CCCCCCCCCCCCOC(=O)c1cc(O)c(O)c(O)c1`, the compound was called inactive.

For `CCOC(C)=O`, the outcome was inactive.

In the case of `Cc1ccccc1OCC(=O)O`, the outcome was inactive.

Consider `NCc1cccc(CN)c1`, for which the compound was classed as inactive.

As to `CC(C)(C)c1ccc(CCC=O)cc1`, the compound was called inactive.

In the case of `CC(=O)CC(C)C`, the result was inactive.

For `NNc1nc(-c2ccc([N+](=O)[O-])cc2)cs1`, the result was inactive.

For the compound `OCC(F)(F)C(F)(F)C(F)(F)C(F)(F)C(F)(F)C(F)(F)C(F)(F)C(F)(F)C(F)(F)C(F)(F)C(F)(F)F`, the result was inactive.

Take `COC(=O)C(F)(F)C(F)(F)C(F)(F)F`: the outcome was inactive.

With `CCOC=O`, the outcome was inactive.

`CCCCCCCCCCCC[N+](C)(C)CCCCCCCCCCCC`: the compound was called inactive.

In the case of `CCCCCCCCCC=CCC1CC(=O)OC1=O` (stereo unspecified), the compound was called inactive.

For the compound `FC(F)(F)C(F)(F)C(F)(F)Br`, the call was inactive.

On to `Oc1cccc2c(O)cccc12`, for which the compound was classed as inactive.
